HttQ103 aggreg = inhibitors of mutant huntingtin aggregate formation in PC12 cells; PC12 HttQ103-GFP aggregates, Acumen cytometry, 40 h; Potency, µM (titrated, usually from 46.1 µM), for inactives: at the highest dose activity change, negative = inhibition, usual class: inhibitors; actives 1.1% (n = 220,000); AID 1688; note: potency is the fitted concentration of half-maximal effect; % is set by controls: 0 for no effect and ±100 for the full control effect; nearly all actives have a fitted effect of over 60% in size
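Aggregates are detected as GFP objects 1–25 µm with signal 6 STDEV over background in lysates of induced PC12 cells. These carry Huntingtin exon 1 with 103 glutamines fused to GFP under an ecdysone promoter; compounds titrated.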
PNC inhibitor = blocks assembly of the perinucleolar compartment | activity change (PNC), negative = inhibition, % at 10 µM | PC3M PTB-GFP, PNC prevalence imaging, 16 h; hits give low values | actives 3.1% (n = 140,000);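 active = readout at or below -70, meaning at least 70% loss of cells showing the perinucleolar compartment, a nuclear body marking cancer cells; inconclusive = readout between -30 and a set limit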;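 note: plate controls were DMSO wells for no effect and camptothecin positive control wells for full effect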
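Compounds are pinned in duplicate onto adhered PC3M cells stably expressing GFP-tagged PTB and incubated 16 h at 37 C. Cells are then fixed, nuclei stained with Hoechst, and PNC-positive cells counted.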
HTT ATP protect = Huntington cell model cytoprotection by ATP luminescence; PC12 HTT-Q103 induced, cytoprotection, ATP luminescence, 40 h; Potency, µM (doses to about 56.4 µM), without a hit: cytoprotection (ATP increase), hits mostly activators; actives 0.14% (n = 230,000); note: potency is the fitted concentration of half-maximal effect; % of control where 0% means no effect; nearly all actives have a fitted effect of over 45% in size
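Readout: ATPlite luminescence (ATP level). Model: stable PC12, inducible Htt exon1 Q103-GFP. Inducer: tebufenozide, 100 nM final. Compounds: dose series. No G418 in medium.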
* = called active by the depositor; ? = inconclusive; nt = not tested or not shown; [ ] = dose if it differs, or a comment. This excerpt belongs to a sample that is enriched for hits. Unless noted, calls come from the whole dose curve; as a rule, active = well fitted curve in the direction sought with a large enough effect; inconclusive = small, poorly fitted or top-dose-only effect, or another doubt; inactive = no such curve, though single readings can be large; an effect the other way counts as inactive or inconclusive.

SMILES	HttQ103 aggreg	PNC inhibitor	HTT ATP protect
Cn1c(=O)oc2cc(S(=O)(=O)Nc3ccc4c(c3)OCCO4)ccc21	35µM*	6	-9%
CC(C)(C)OC(=O)NCCc1nnc(SCc2ccc(Cl)cc2Cl)o1	?	?	-36%
CCOC(=O)c1c(NC(=O)CSc2ncnc3ccccc23)sc(C(C)=O)c1C	-22%	35	2.5µM*
CCOC(=O)c1oc2ccc(S(=O)(=O)n3nc(-c4ccccc4)cc3N)cc2c1C	10µM*	21	-38%
CCCNC(=O)COC(=O)c1ccc(S(=O)(=O)N2CCCCCC2)cc1	3%	28	13%
COc1ccc(-c2ccc(C3C(C#N)=C(N)Oc4n[nH]c(C)c43)o2)cc1 (centres undefined)	14%	29	-17%
CCn1c(CNC(=O)Cc2ccc(OC)cc2)nnc1SCC(=O)Nc1ccc(C(=O)O)cc1	15%	nt	-42%
Cc1c(CCC(C)C)c(=O)n2c([nH]c3ccccc32)c1C#N	?	-21	10%
CC(C)(C)NC(=O)CSc1nncn1NCc1cccc2ccccc12	6%[9.22 µM]	44	11%
CCc1ccccc1N(CC)C(=O)CCc1nc(-c2ccc(C)cc2)no1	10µM*	-24	-47%
CCCn1c(SCC(=O)N2c3ccccc3CC2C)nnc1-c1ccco1 (centres undefined)	17%	-100*	9%[10 µM]
Cc1cccc(-n2ncc3c(N4CCCC4)ncnc32)c1	14%	?	-159%[0.074 µM]
C#CCSc1ncc(-c2ccccc2)cn1	1%	nt	-9%[10 µM]
CSc1nc(-c2ccco2)cc(-c2ccccc2)c1C#N	9%	-27	-25%[0.074 µM]
COC(=O)C1=CC(C(=O)c2cccs2)=NN(c2ccc(OC)cc2)C1C(=O)OC (centres undefined)	19%	35	nt
CCOc1ccccc1-c1c2cc(O)c(=O)cc-2oc2cc(O)c(O)cc12	-4%	-83*	8%[10 µM]
CC(=O)Nc1ccc(S(=O)(=O)C(C#N)c2nc3ccccc3nc2NCCO)cc1 (centres undefined)	-29%[9.22 µM]	nt	-2%[10 µM]
Cc1nn(-c2ccccc2)c(C)c1NC(=O)Cc1cccs1	-2%	39	-26%
O=C(/C=C/c1ccccc1)N1CCN(c2ccc([N+](=O)[O-])c(N3CCOCC3)c2)CC1	-14%	31	-14%
CCOCCCNC(=O)c1ccccc1SC	-8%	?	-2%[0.074 µM]
NC(=O)CN1CCOCCOCCOCCOCCOCC1	24%	20	-13%
CC(=O)c1ccc(NC(=O)/C(Cl)=C/c2ccccc2)cc1	15%	nt	-19%
CC(NCc1ccc(N(C)C)cc1)C1CC2CCC1C2 (centres undefined)	-4%	49	9%
CCCCOc1ccc(-c2csc(N)n2)cc1[N+](=O)[O-]	-10%	11	-15%[10 µM]
O=C(Nc1ccccc1)C1=C(c2ccccc2)S(=O)(=O)CCS1(=O)=O	5µM*	nt	-162%
SMILES	HttQ103 aggreg	PNC inhibitor	HTT ATP protect
CN1CCN(S(=O)(=O)c2cccc(C(=O)N(c3ccccn3)C3CCCCC3)c2)CC1	-3%	-19	3%
CCOc1ccc2c(c1)OC(c1ccccc1)(C(F)(F)F)NC2=O (centres undefined)	-3%	-26	nt
CCCCCN(C(=O)CN(C)Cc1ccc(OC)cc1OC)c1c(N)n(CCCC)c(=O)[nH]c1=O	0%	-30	3%
Cc1ccc(C(=O)Nc2nc(=O)n(C(=O)C3CC3)s2)cc1	23%	?	nt
COc1ccc(C(=O)NNC(=O)OC(C)(C)C)cc1	-2%[9.22 µM]	nt	-2%[10 µM]
Cc1ccc(-c2nnc(N3CCC(C)CC3)c3ccccc23)cc1C	?	nt	-26%[10 µM]
CCOC(=O)Cc1nnc(NC(=O)CSc2nncn2C)s1	-7%	-4	-4%[10 µM]
NC(=O)CSc1nnc2n(-c3ccccc3)c(=O)c3c4c(sc3n12)CCCCC4	12%	-81*	-29%
CC(C)CC(C(=O)OCC(=O)c1c(N)n(C)c(=O)n(C)c1=O)N1C(=O)C2CC=CCC2C1=O (centres undefined)	-15%	nt	24%
CC1(C)Cc2c(c(N3CCOCC3)nc3sc4c(NCc5ccccc5)nnnc4c23)CS1	4%	20	-15%
N=c1c2c(n(Cc3ccc(Cl)cc3)c3c1CCC3)CCC2	?	?	-74%
C/C(=N\NC(N)=S)C1C2C3CC4C5CC(C42)C1C53 (centres undefined)	-24%	nt	11µM*
Nc1nc(CN2CCCCCC2)nc(Nc2ccccc2)n1	12%	?	26%[10 µM]
CCOC(=O)CNC(=O)CSc1nc2cccnc2n1C1CCCCC1	-3%	-93*	-5%
O=c1cc2oc3cc(O)c(O)cc3c(-c3ccccc3O)c-2cc1O	-19%[9.22 µM]	nt	-13%[10 µM]
CCc1nnc(NC(=O)C(=O)NCCOC(=O)c2ccccc2Cl)s1	13%	-109*	-52%
CCCCN(C)CC(O)Cn1cc(/C=C/C(=O)c2cccs2)c2ccccc21 (centres undefined)	-16%	-100*	-12%[10 µM]
COc1ccccc1/C=C/CN1CCN(c2ccccc2)CC1	7%	-111*	-24%
Cc1cc(C)c(NC(=O)C2C3/C=C\CCCCC32)c(C)c1 (centres undefined)	-4%	-15	-7%
Cc1ccc(NC(=O)COC(=O)C(CC(C)C)N2C(=O)C3CC=CCC3C2=O)c(C)c1 (centres undefined)	-12%	-87*	10%[10 µM]
CC(C)(C)OC(=O)N1CC(O)CC1C(=O)OCC(=O)c1ccc(Cl)cc1 (centres undefined)	9%	?	-24%[0.074 µM]
Cc1ccc(S(=O)(=O)NNC(=O)C2CCN(Cc3ccccc3)CC2)cc1	5%	-100*	19%[10 µM]
c1ccc(-n2nnnc2-n2cnc3ccccc32)cc1	-13%	?	-5%[10 µM]
O=c1c2ccccc2c(C=NCc2ccccn2)c(O)n1-c1ccccc1Cl	9%	nt	-30%
CCn1c(SCC(=O)NC2CCCCC2)nc2c(c1=O)SC(C)C2 (centres undefined)	-14%	58	-20%
SMILES	HttQ103 aggreg	PNC inhibitor	HTT ATP protect
CCOc1ccc(C(=O)NC2CCN(C(=O)N3CCCC3)CC2)cc1	-8%	56	3%[10 µM]
CN(Cc1cc2ccccc2[nH]c1=O)S(=O)(=O)c1ccccc1	4%	8	-4%
COC(=O)C1CCN(c2nc3ccccc3nc2C(C#N)C(=O)OCC(C)C)CC1 (centres undefined)	2%	-83*	-41%[0.074 µM]
O=C(Nc1ccc(NC(=O)C2CC2)cn1)c1ccccc1Cl	0%	-112*	-13%[10 µM]
CCOCCCNS(=O)(=O)c1ccc2c(c1)CCN2C(=O)CC	-20%	-110*	26%
O=C(COC(=O)c1ccc(-c2nnc(-c3ccccc3)o2)cc1)c1ccccc1	-7%	-28	9%[10 µM]
CCNC(=S)Nc1ccc(OCC)cc1	-6%	-86*	17%[10 µM]
COc1ccc(NC(=O)C(c2ccc(OC)cc2)N(C)C(=O)CC2NC(=O)NC2=O)cc1 (centres undefined)	-17%	?	8%[10 µM]
O=C1c2cc([N+](=O)[O-])cc3cc([N+](=O)[O-])cc(c23)C(=O)N1c1ccccn1	26%[9.22 µM]	?	-19%[10 µM]
COc1cc2ncnc(NCc3ccccc3)c2cc1OC	?	-29	8%[10 µM]
CCc1ccc(NC(=O)CN(c2cccc(C)c2)S(C)(=O)=O)cc1	-1%	-25	-30%
C=CCN1c2ccccc2[C@]23C[C@@H](C(=O)OC)N(S(=O)(=O)c4c(C)noc4C)C2=NC(C(=O)OC)=C(C(=O)OC)[C@H]13	nt	nt	-10%[10 µM]
CNC(=O)COC(=O)c1ccccc1C(=O)c1ccc(Cl)c([N+](=O)[O-])c1	28µM*	nt	-35%[10 µM]
O=C(NN=C1CCC(c2ccccc2)CC1)c1ccccc1-n1cccc1 (centres undefined)	2%	31	?
